Only some compounds are listed: those with a hit (about 2.4% of all), similar ones and a draw of the others.
Pol kappa inh-1 – qHTS for Inhibitors of Polymerase Kappa | AID 588579, 2011 | DNA polymerase kappa (Homo sapiens), Q9UBT6 | actives 0.53% (n = 400,000) | purified Pol kappa, fluorescent DNA synthesis assay, 10 min | Potency, µM (highest dose often 107 µM), for the others: top-dose activity, negative = inhibition, most hits filed as inhibitors; also: % is scaled to controls: 0 for no effect and ±100 for the full control effect
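Fluorescent qHTS in 1536-well format: enzyme (10 nM) and compound sat 15 min at room temperature before 50 nM substrate (final) was added. Signal taken at 0 and 10 min; no-enzyme buffer wells were negative controls.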
FEN1 inhibitor – qHTS Assay for the Inhibitors of Human Flap endonuclease 1 (FEN1). actives 0.35% (n = 390,000). Potency, µM (top dose mostly 114 µM), for the others: at the top dose activity change, negative = inhibition, usual class: inhibitors. AID 588795, 2011. P39748. Recombinant FEN1 flap cleavage, fluorescence, 15 min; also: % is scaled to controls: 0 for no effect and ±100 for the full control effect; nearly all actives have a fitted effect of over 65% in size
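Recombinant FEN1 (10 nM) was preincubated with pin-transferred compounds for 15 min at room temperature, then flap DNA substrate (50 nM final) was added. Plates were read at 0 and 15 min, and normalized concentration–response data were fitted to a four-parameter Hill equation.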
Pol eta inh-1 – qHTS for Inhibitors of Polymerase Eta. Potency, µM (series often up to 114 µM), inactives show at the highest dose activity change, negative = inhibition, most hits filed as inhibitors. recombinant Pol eta, fluorescent DNA replication assay. actives 1.2% (n = 390,000). AID 588591, 2011; also: % is scaled to controls: 0 for no effect and ±100 for the full control effect
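Fluorescent replication assay: 50 nM final substrate added after a 15 min room-temperature compound preincubation with 10 nM enzyme. Signal taken at 0 min and again at 10 min.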
Pol beta inh – qHTS Assay for Inhibitors of DNA Polymerase Beta | actives 1.3% (n = 340,000) | Potency, µM (doses to about 114 µM), for inactives: at the highest dose activity change, negative = inhibition, most hits filed as inhibitors | P06746 | Pol beta primer extension/strand displacement, fluorescence kinetic; also: % is scaled to controls: 0 for no effect and ±100 for the full control effect
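Kinetic readout of DNA synthesis with strand displacement by Pol beta. Compound and 10 nM enzyme sit 15 min at room temperature; 50 nM substrate starts the reaction, read immediately and at 10 min.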
WRN helicase inh – qHTS for Inhibitors of WRN Helicase. actives 0.46% (n = 360,000). WRN helicase unwinding, fluorescent forked duplex, kinetic. AID 651768, 2012. Bifunctional 3'-5' exonuclease/ATP-dependent helicase WRN (Homo sapiens), Q14191. Potency, µM (top dose mostly 114 µM), for the others: top-dose activity change, negative = inhibition, hits mostly inhibitors; also: % is scaled to controls: 0 for no effect and ±100 for the full control effect; nearly all actives have a fitted effect of over 55% in size
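Kinetic fluorescence helicase assay: unwinding of a quenched forked DNA duplex (100 nM final) with 2 mM ATP final raises red fluorescence (525/598 nm). Compounds sat 15 min at room temperature with 20 nM WRN beforehand.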
Pol iota inh – qHTS for Inhibitors of Polymerase Iota | Potency, µM (top dose mostly 115 µM), without a hit: at the highest dose activity, negative = inhibition, usual class: inhibitors | Pol iota fluorescent replication assay, 10 min | DNA polymerase iota (Homo sapiens), Q9UNA4 | actives 1% (n = 390,000) | AID 588590, 2011
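Fluorescent replication assay read twice, at 0 min and 10 min after adding 50 nM (final) substrate. Enzyme (10 nM) and compounds were first incubated 15 min at room temperature; enzyme-free buffer wells were negative controls.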
Pol kappa inh-2 – qHTS for Inhibitors of Polymerase Kappa: Confirmatory Assay for Cherry-picked Compounds; shares compounds with Pol eta inh-1; Potency, µM, usual class: inhibitors; AID 720501, 2013; actives 76% (n = 920); purified Pol-kappa, fluorescent strand-displacement substrate
Pol eta inh-2 – qHTS for Inhibitors of Polymerase Eta: Confirmatory Assay for Cherry-picked Compounds; shares compounds with Pol eta inh-1; Pol eta primer extension, TAMRA/BHQ fluorescence, 10 min; Potency, µM, actives largely listed as inhibitors; actives 64% (n = 2,600)
* marks the source's active call; other numbers are inactive results; ? = inconclusive; · = not tested or not shown; ! = a repeat was not active; [ ] = another dose, or the depositor's remark. Calls follow the shape of the dose curve; as a rule, active = well fitted curve in the direction sought with a large enough effect; inconclusive = small, poorly fitted or top-dose-only effect, or another doubt; inactive = no such curve, though single readings can be large; an effect the other way counts as inactive or inconclusive. Potency is read from the fitted curve at half-maximal effect.

SMILES	Pol kappa inh-1	FEN1 inhibitor	Pol eta inh-1	Pol beta inh	WRN helicase inh	Pol iota inh	Pol kappa inh-2	Pol eta inh-2
O=C(CSc1nc2ccsc2c(=O)n1NC(=O)c1ccccc1)NCc1ccco1	79.4µM*	-3.0%	44.7µM*	?	?	50.1µM*	·	?
CC[C@H](C)[C@H](NC(=O)[C@@H](NC(=O)[C@@H](CC(=O)NO)Cc1ccccc1)[C@@H](C)CC)C(=O)O	8.4%[60.1 µM]	·	·	·	·	·	·	·
Cc1nnc(SCC2=C(C(=O)O)N3C(=O)C(NC(=O)c4cccc(F)c4F)C3SC2)s1 (centres undefined)	?	-10.1%	31.6µM*	1.9%	-7.2%[11.6 µM]	15.8µM*	·	26.9*
NS(=O)(=O)c1ccc(NC(=S)NC(=O)/C=C/c2ccco2)cc1	?	-2.0%	31.6µM*	?	-13.0%[11.6 µM]	?	37.7*	?
CC[C@H](C)[C@H](NC(=O)[C@H](Cc1ccc(O)cc1)NC(=O)[C@@H](NC(=O)[C@H](CCCN=C(N)N)NC(=O)[C@@H](N)CC(=O)O)C(C)C)C(=O)N[C@@H](Cc1cnc[nH]1)C(=O)N1CCC[C@H]1C(=O)N[C@@H](Cc1ccccc1)C(=O)N[C@@H](Cc1cnc[nH]1)C(=O)N[C@@H](CC(C)C)C(=O)O	12.2%[60.1 µM]	·	·	·	·	·	·	·
O=c1c(C=Nc2cccc(C(F)(F)F)c2)c[nH]n1-c1cccc(Cl)n1	-1.9%	-18.9%	89.1µM*	?	?	-8.3%	·	?
COc1cc(SC)ccc1C(=O)N1CCn2c3c(c4cc(C)ccc42)CCCC31 (centres undefined)	-14.6%	2.2%	-11.1%	6.9%	·	-1.1%	·	·
Cc1cccc(N2CCN(S(=O)(=O)c3ccc4c(c3)C(C)(C)C(=O)N4C)CC2)c1C	?	-9.4%	22.4µM*	12.6µM*	-9.3%[11.6 µM]	?	·	?
Cc1nnc(SCC2=C(C(=O)O)N3C(=O)C(NC(=O)Cn4ncc(Cl)c4C)C3SC2)s1 (centres undefined)	?	-15.9%	17.8µM*	31.6µM*	-12.2%[11.6 µM]	?	·	26.9*
OC(C1=C/C(=C\c2ccncc2)c2ccccc21)c1ccncc1 (centres undefined)	-22.3%	1.8%	·	·	·	18.1%	·	·
Cc1ccccc1OCC(=O)OCc1cc(=O)n2nc(C3CCCCC3)sc2n1	-22.1%	-3.5%	-17.1%	-22.0%	·	7.5%	·	·
Cc1c(Cl)cnc(NC(=O)COC(=O)CNC(=O)c2ccccc2)c1Cl	-31.0%	-21.9%	50.1µM*	·	-5.7%[11.6 µM]	-15.8%	?	?
NC(=O)COC(=O)c1c2c(nc3ccccc13)CCCCC2	2.0%	-11.8%	-2.2%	24.8%	11.3%	9.6%	·	·
O=C(C1Cc2ccccc2CN1C(=O)c1ccccc1)N1CCN(c2ccccc2)CC1 (centres undefined)	?	0.7%	79.4µM*	31.6µM*	-7.0%[11.6 µM]	?	?	75.7*
CN(C)CCCn1c2c3ccccc3ccc2c2oc(=O)c3ccccc3c21	50.1µM*!	3.16µM*	?	·	-4.9%[11.6 µM]	14.1µM*	·	?
CC(/C=C/c1ccco1)=N/NC(=O)Cc1cccs1	?	-12.6%	17.8µM*	22.4µM*	?	31.6µM*	·	?
COc1cccc(N(C)C(=S)Oc2ccc3c(c2)CCCC3)n1	-6.7%[60.1 µM]	·	·	·	·	·	·	·
O=C(CSc1nc2ccc(S(=O)(=O)N3CCOCC3)cc2[nH]1)N1CCOCC1	-9.9%	4.0%	10.1%	3.9%	-17.9%	-13.1%	29.9*	?
CC(C)(C)c1ccc2c(c1)OC(C(=O)N/N=C\c1ccc(-c3cccc(C(=O)O)c3)o1)CO2 (centres undefined)	?	?	11.2µM*	-36.6%	-13.7%[11.6 µM]	?	·	16.9*

Compound activity from PubChem BioAssay.
